Among the data in PubChem BioAssay are composite z-score and z-score values, retold here.

SMILES strings stand for the structures. Activity calls are given as the source filed them.

Assay [1] relates to Plasmodium falciparum Sir2 (PF13_0152, Sir2A). Put plainly: Plasmodium falciparum Sir2A binding compounds – biochemical, small-molecule microarray, 635 nm fluorescence, primary screen (AID 1098).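 Further: score merges spot fluorescence intensity with its signal-to-noise ratio.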 The note with it: fluorescence 635 nm, higher = more signal.
The nature of assay [2]: probe aDKK1 binding to arrayed compounds – biochemical, biotinylated probe, 635/667 nm fluorescence, primary screen (AID 1099).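 Further: score merges 667nm spot fluorescence with signal to noise across triplicate slides.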 The settings on record: small-molecule microarray, higher = more signal.
The nature of assay [3]: probe aCHRDL2 binding to arrayed compounds – biochemical, biotinylated probe, 635/667 nm fluorescence, primary screen (AID 1100). The note with it: small-molecule microarray, higher = more signal.
A short description of assay [4]: change in splice reporter luminescence, either direction, cell-based, HEK293, spliceosome inhibition project, primary screen (AID 1101).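 Further: HEK293 cells carrying a splicing-competent luciferase reporter gene; test concentration not given here.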 The settings on record: HEK293 splicing luciferase reporter, 24 h, higher = more signal, called active from +8 up or from −8 down. (In general: Reporter assays use an easily measured gene product as a stand-in for the process of interest.)

In assay [5] the target is Fibroblast growth factor 10 (Homo sapiens) (UniProt O15520). Put plainly: compounds binding fibroblast growth factor 10 – biochemical, small-molecule microarray, 635 nm fluorescence, primary screen (AID 1102). The note with it: FGF10 binding, fluorescence 635 nm, higher = more signal.
Chain of Fibroblast growth factor 10 (Homo sapiens) (O15520 whole entry, looked up): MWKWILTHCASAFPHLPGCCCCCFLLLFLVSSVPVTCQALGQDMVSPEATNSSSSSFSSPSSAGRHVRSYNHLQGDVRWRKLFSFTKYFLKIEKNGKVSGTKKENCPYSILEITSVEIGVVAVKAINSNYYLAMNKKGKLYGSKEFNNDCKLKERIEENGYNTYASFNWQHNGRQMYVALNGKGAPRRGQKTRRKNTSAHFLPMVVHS
Assay [6] has as its system glycogen synthase kinase-3 (GSK3A per assay name; protocol says GSK3B). Put plainly: compounds binding glycogen synthase kinase-3 – biochemical, small-molecule microarray, 635 nm fluorescence, GSK3A, primary screen (AID 1103). Further: the record names both GSK3A and GSK3B. The settings on record: fluorescence 635 nm, higher = more signal.
Assay [7] has as its target Epidermal growth factor receptor (Homo sapiens) (UniProt P00533). Put plainly: compounds binding epidermal growth factor receptor – biochemical, small-molecule microarray, 635 nm fluorescence, primary screen (AID 1104).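 Further: score merges 667 nm emission intensity with spot signal to noise over triplicate slides.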 The note with it: EGFR binding, higher = more signal.
For assay [8], the target named is Follistatin-related protein 3 (Homo sapiens) (UniProt O95633). Put plainly: compounds binding follistatin-related protein 3 – biochemical, small-molecule microarray, 635 nm fluorescence, primary screen (AID 1105).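 Further: score merges emission near 667 nm and signal to noise per printed spot across three slides.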 The settings on record: FSTL3 binding, higher = more signal.
Chain of Follistatin-related protein 3 (Homo sapiens) (O95633 whole entry, looked up): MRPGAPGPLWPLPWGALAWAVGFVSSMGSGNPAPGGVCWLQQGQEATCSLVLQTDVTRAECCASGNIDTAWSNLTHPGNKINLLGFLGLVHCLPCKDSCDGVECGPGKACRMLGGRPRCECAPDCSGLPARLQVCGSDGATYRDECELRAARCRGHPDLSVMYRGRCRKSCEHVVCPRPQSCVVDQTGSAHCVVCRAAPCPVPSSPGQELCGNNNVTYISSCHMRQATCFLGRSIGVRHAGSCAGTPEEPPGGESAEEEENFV
Assay [9] concerns the target Dickkopf-related protein 1 (Homo sapiens) (UniProt O94907). Put plainly: small molecules binding DKK1 protein – biochemical, small-molecule microarray, 635 nm fluorescence scan, primary screen (AID 1106).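 Further: score merges emission near 667 nm with signal to noise over three replicate slides.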 The settings on record: higher = more signal.
Assay [10] concerns Inhibin beta A chain (activin A). Put plainly: small molecules binding activin A – biochemical, small-molecule microarray, 635 nm fluorescence scan, primary screen (AID 1107).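 Further: mouse activin A protein probed at 4.33 µg/mL on printed slides; score merges bound-protein fluorescence near 667 nm with spot signal-to-noise.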 The settings on record: INHBA, higher = more signal.
Assay [11] relates to Human papillomavirus type 1a protein E7 (residues 44-93). Put plainly: small molecules binding HPV E7 44-93 – biochemical, small-molecule microarray, residues 44-93, 635 nm fluorescence, primary screen (AID 1108).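 Further: E7 fragment applied at 1 µg/mL in TBST for 1 h at 4 C; score combines spot fluorescence with its signal to noise ratio.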 The note with it: fluorescence 635 nm, higher = more signal.
Assay [12] can be described thus: hepatitis C replication reporter changes, two-sided – Huh7 cells, luciferase reporter, HCV replication inhibitor project, primary screen (AID 1109).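 Further: huh7 hepatoma cells harbouring a luciferase neomycin HCV replicon reporter; luciferase luminescence as measure of HCV replicon replication; test concentration not given here.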 The note with it: Huh7 HCV replicon luciferase reporter, 48 h; higher = more signal.
Assay [13] deals with Left-right determination factor 2 (Homo sapiens) (UniProt O00292). Put plainly: small molecules binding LEFTY2 protein – biochemical, small-molecule microarray, 635 nm fluorescence scan, primary screen (AID 1110). The note with it: higher = more signal.
Chain of Left-right determination factor 2 (Homo sapiens) (O00292 whole entry, looked up): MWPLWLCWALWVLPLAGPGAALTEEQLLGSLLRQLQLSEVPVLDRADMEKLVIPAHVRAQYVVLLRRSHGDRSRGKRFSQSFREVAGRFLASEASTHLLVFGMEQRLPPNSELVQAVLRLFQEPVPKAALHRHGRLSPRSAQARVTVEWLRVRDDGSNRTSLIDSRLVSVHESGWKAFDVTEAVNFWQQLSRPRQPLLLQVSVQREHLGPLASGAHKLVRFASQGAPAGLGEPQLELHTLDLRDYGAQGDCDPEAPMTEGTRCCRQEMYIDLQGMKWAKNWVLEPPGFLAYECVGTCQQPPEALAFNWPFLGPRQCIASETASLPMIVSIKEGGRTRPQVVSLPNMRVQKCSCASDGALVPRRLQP
In assay [14] the target is Calmodulin-1 (Homo sapiens) (UniProt P0DP23). Put plainly: small molecules binding calmodulin-1 with EGTA – biochemical, small-molecule microarray, Cy5-labelled CALM1, profiling panel (AID 1111).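 Further: labelled calmodulin applied in Tris saline Tween buffer holding calcium plus EGTA and DTT.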 The settings on record: Cy5-CALM1 binding fluorescence, higher = more signal.
For assay [15] the target is unchanged. Put plainly: small molecules binding Ca-loaded calmodulin-1 – biochemical, small-molecule microarray, Cy5-labelled CALM1, plus calcium, artefact control for SMM control-protein annotation, profiling panel (AID 1112).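 Further: score merges spot fluorescence with signal to noise from triplicate slides.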 The note with it: Cy5-CALM1 binding fluorescence, higher = more signal.
Assay [16] can be described thus: probe aWnt5a binding to arrayed compounds – biochemical, biotinylated probe, 635/667 nm fluorescence, primary screen (AID 1113).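 Further: score merges 667 nm fluorescence intensity with signal-to-noise per printed feature.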 The note with it: small-molecule microarray, higher = more signal.
Assay [17] is described as follows: probe aShh binding to arrayed compounds – biochemical, biotinylated probe, 635/667 nm fluorescence, primary screen (AID 1114).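 Further: probe is biotin-labelled aShh protein from a stem cell growth factor screen; measures binding of labelled protein to compounds printed on the slide; score merges feature fluorescence at 667 nm with signal-to-noise.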 The settings on record: small-molecule microarray, higher = more signal.
A short description of assay [18]: probe aNog binding to arrayed compounds – biochemical, biotinylated probe, 635/667 nm fluorescence, primary screen (AID 1115).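 Further: probe is biotinylated aNog protein used at 0.15 µg/mL for 1 h at 4 C; z-score combines 667 nm fluorescence of each spot with its signal to noise.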 The note with it: small-molecule microarray, higher = more signal.
For assay [19], the target named is Torsin-1A-interacting protein 1 (Homo sapiens) (UniProt Q5JTV8). Put plainly: compound microarray binding of lysate hLAP1 – cell lysate, small-molecule microarray, COS7 lysate, 635/667 nm fluorescence, primary screen (AID 1116). The settings on record: 635 nm fluorescence, higher = more signal.
Chain of Torsin-1A-interacting protein 1 (Homo sapiens) (Q5JTV8 whole entry, looked up): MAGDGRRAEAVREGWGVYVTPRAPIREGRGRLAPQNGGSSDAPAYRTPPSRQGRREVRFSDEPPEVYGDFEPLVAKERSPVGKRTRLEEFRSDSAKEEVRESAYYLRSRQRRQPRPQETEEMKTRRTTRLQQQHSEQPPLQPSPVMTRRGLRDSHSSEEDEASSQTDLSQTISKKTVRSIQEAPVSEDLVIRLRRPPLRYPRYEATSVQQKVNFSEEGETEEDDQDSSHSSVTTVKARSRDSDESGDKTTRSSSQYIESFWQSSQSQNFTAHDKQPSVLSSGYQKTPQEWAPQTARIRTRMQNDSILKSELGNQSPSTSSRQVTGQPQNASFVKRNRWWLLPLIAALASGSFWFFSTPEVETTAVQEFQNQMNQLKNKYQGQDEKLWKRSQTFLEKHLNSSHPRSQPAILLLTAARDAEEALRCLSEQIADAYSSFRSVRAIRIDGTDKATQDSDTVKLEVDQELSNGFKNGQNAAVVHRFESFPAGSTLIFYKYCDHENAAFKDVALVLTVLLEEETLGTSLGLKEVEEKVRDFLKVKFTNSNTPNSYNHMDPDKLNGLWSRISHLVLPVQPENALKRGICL
For assay [20], the target named is Alpha-bungarotoxin (Bungarus multicinctus) (UniProt P60615). Put plainly: compounds binding labelled alpha-BTX control protein – biochemical, small-molecule microarray, Alexa647 label, 635/667 nm fluorescence, artefact control for SMM control protein annotation, profiling panel (AID 1117). The settings on record: alpha-BTX-A647 binding fluorescence, higher = more signal.
Chain of Alpha-bungarotoxin (Bungarus multicinctus) (P60615 whole entry, looked up): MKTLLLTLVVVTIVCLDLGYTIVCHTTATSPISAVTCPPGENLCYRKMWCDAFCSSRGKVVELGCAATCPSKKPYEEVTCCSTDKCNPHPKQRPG

Chain of Dickkopf-related protein 1 (Homo sapiens) (O94907 whole entry, looked up): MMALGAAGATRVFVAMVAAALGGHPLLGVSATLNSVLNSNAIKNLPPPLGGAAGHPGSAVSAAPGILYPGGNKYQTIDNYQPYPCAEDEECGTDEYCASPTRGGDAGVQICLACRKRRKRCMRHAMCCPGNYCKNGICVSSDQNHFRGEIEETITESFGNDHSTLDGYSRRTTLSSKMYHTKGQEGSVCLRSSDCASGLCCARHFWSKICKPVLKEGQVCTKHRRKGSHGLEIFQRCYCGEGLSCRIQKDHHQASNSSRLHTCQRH
Chain of Epidermal growth factor receptor (Homo sapiens) (P00533 whole entry, looked up): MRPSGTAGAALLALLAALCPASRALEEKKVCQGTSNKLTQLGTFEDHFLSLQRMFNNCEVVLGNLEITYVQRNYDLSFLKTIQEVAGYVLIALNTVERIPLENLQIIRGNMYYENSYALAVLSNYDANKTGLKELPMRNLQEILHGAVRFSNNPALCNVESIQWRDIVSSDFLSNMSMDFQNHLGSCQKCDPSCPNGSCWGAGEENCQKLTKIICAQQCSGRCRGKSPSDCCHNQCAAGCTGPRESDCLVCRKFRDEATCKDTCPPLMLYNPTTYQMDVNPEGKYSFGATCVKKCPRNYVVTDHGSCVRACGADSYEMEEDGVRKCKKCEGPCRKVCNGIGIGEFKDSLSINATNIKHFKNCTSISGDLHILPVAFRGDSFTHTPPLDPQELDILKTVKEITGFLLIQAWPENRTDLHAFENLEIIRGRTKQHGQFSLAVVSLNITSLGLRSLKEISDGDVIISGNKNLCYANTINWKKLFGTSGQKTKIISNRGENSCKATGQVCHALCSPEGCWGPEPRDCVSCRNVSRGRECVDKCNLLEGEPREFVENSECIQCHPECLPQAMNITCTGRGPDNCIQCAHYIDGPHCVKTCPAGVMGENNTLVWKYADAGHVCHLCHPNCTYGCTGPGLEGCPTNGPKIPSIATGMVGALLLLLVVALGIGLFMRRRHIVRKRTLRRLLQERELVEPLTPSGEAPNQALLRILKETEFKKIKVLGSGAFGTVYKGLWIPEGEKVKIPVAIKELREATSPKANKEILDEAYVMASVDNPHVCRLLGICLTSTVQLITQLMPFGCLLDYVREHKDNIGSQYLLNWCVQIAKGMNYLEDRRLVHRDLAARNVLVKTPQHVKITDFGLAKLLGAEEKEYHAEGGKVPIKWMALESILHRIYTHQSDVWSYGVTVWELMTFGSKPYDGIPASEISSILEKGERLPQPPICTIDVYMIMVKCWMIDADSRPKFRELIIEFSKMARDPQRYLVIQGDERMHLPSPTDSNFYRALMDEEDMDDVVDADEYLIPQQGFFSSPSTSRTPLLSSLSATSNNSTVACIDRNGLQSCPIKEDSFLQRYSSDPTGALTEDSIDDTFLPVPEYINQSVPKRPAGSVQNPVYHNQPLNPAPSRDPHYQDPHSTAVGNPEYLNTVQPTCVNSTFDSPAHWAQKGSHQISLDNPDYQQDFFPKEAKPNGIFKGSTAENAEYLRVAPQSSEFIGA

On to `C#CCCCON=C1C[C@@H](O)[C@@H](O)[C@@H]2[C@@H]3C(=O)N(Cc4ccc5c(c4)OCO5)C(=O)[C@@H]3CC[C@H]12`, for which the composite z-score in assay [1] was 0.419; in assay [2], -0.254; in assay [3] it was -0.463; in [5] it was 1.34; in [6], 0.253; in assay [7], 0.328. Further, the composite z-score is 0.578 in [8]; 0.59 in assay [9]; -0.345 in [10]; 1.36 in assay [11]; 0.774 in assay [13]; 0.601 in [14]. Further, the composite z-score in assay [15] was -0.783; in assay [16], -0.0735; in assay [17] it was 0.0796; in assay [18], -0.326; in assay [19], 1.34; in assay [20], 0.24. Also, the z-score in assay [4] was -0.16 (inactive); in assay [12], -0.0463.

`COc1ccc([Si](C)(C)[C@H]2[C@H](CCO)O[C@@]3(C(=O)N(Cc4ccc(N5CCCCC5=O)cc4)c4ccccc43)[C@@H]2C)cc1`: the composite z-score in assay [1] was determined as 1.36; in assay [2], 0.175; in assay [3], 0.37; in assay [5], 0.345; in assay [6], 0.642; in [7], 0.122. Moreover, the composite z-score in [8] was determined as 0.55; in assay [9], 0.236; in assay [10], 0.766; in assay [11], 0.247; in assay [13], 0.139; in assay [14], 1.49. In addition, the composite z-score was 1.02 in assay [15]; -0.116 in assay [16]; 0.0141 in assay [17]; 0.338 in assay [18]; 0.643 in assay [19]; 1.7 in assay [20]. Moreover, the z-score in assay [4] was 1.23 (inactive); in [12] it was -4.77.

For `Cc1ccc(S(=O)(=O)c2cc3oc2CC[C@@H](CO)NC(=O)N(C)Cc2cn(nn2)C[C@H](Cc2ccccc2)NC3=O)cc1`, the composite z-score in [1] is 1.36; in assay [2], -0.122; in assay [3], -0.0291; in assay [5] it was -0.0287; in [6], 0.164; in assay [7], -0.497. The composite z-score is -0.233 in assay [8]; -0.266 in assay [9]; -0.171 in [10]; -0.398 in assay [11]; -0.587 in [13]; 0.212 in assay [14]. The composite z-score in assay [15] was 0.175; in assay [16], -0.1; in [17] it was 0.483; in [18], 0.402; in [19], 0.781; in assay [20], 0.513. Further, the z-score in [4] is -0.0233 (inactive); in assay [12] it was -0.376.

On to `CC(=O)NCCCC[C@@H]1NC(=O)[C@@H]2C[C@H](C(=O)NCc3ccc(F)cc3)[C@H](c3cccc(OCCO)c3)N2C1=O`, for which the composite z-score in [1] was 1.02; in [2], 0.0839; in [3], 0.0979; in assay [5] it was 0.0733; in assay [6], -0.895; in assay [7], -0.148. Moreover, the composite z-score is -0.488 in assay [8]; -0.047 in [9]; 0.101 in [10]; 0.843 in [11]; -0.0566 in assay [13]; -0.286 in assay [14]. Moreover, the composite z-score is 0.0377 in assay [15]; -0.0836 in assay [16]; 0.0469 in assay [17]; -0.183 in assay [18]; 0.436 in assay [19]; -0.86 in assay [20]. Besides, the z-score in [4] was 0.281 (inactive); in assay [12], -0.0901.

As to `C=CC[C@]1(C(N)=O)N=C(c2ccc(OCCCO)cc2)O[C@H]1c1ccccc1CN=[N+]=[N-]`, the composite z-score in [1] was 0.255; in assay [2], 0.683; in assay [3], 1.24; in assay [5] it was 0.0555; in [6], 0.518; in assay [7] it was -1.03. The composite z-score was -0.325 in assay [8]; -0.632 in assay [9]; 1.46 in [10]; 1.03 in [11]; -1.11 in [13]; 1.91 in assay [14]. Also, the composite z-score in assay [15] is 1.14; in [16] it was -0.124; in assay [17], -0.203; in assay [18], 0.165; in [19], 1.87; in assay [20], 1.03. Besides, the z-score in [4] was -0.783 (inactive); in assay [12], -1.33.

`COc1ccc([Si](C)(C)[C@@H]2[C@@H](CCO)O[C@]3(C(=O)N(Cc4ccc(NC(=O)[C@H](C)O)cc4)c4ccccc43)[C@H]2C)cc1`: the composite z-score in assay [1] turned out to be 1.3; in [2] it was 0.305; in [3] it was 0.161; in assay [5] it was 0.245; in assay [6], 0.993; in assay [7], 0.226. The composite z-score in assay [8] came out at 0.335; in [9], 0.0302; in [10] it was 0.316; in assay [11], 1.39; in assay [13], 0.0969; in assay [14], 0.805. Besides, the composite z-score was -0.0051 in assay [15]; -0.12 in assay [16]; -0.0626 in [17]; 0.0169 in assay [18]; 0.694 in [19]; 0.94 in assay [20]. The z-score was -4.19 (inactive) in [4] and -5.23 in assay [12].
